PubChem BioAssay (EPA / NIEHS)
Records with an inconclusive call do not appear. The source made the active and inactive calls. How the source made its calls, unless noted: active means hit-call score of the fitted dose curve at least 0.9, where 1 is the maximum; inactive means score below 0.9.

Tests used:
[1] = UKN2_HCS_IMR90_cell_viability: Viability Assessment in the University of Konstanz (UKN) Leist Lab Neural Crest Cell Migration Assay in human induced IMR90 Pluripotent Stem Cells (UKN2) (AID 2284233);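 further: viability of neural crest cells differentiated from IMR90 iPSC measured by calcein-AM fluorescence imaging; cells exposed to compound for 24 h after a 24 h migration phase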
How it was run: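 cMINC format, iPSC-derived neural crest (IMR90); 24 h migration (EGF/FGF, N2-S), then 24 h toxicant. Calcein-AM/H-33342 stain 30 min; fluorescence intensity by HCS; DMSO-normalised, bidirectional fitting.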

[2] = CCTE_Mundy_HCI_Cortical_NOG_NeuronCount: CCTE's Neurite Outgrowth Assay in rat cortical cells for Neuron Count, Mundy Lab (AID 2284236; active means hit-call score of the fitted dose curve at least 0.9, where 1 is the maximum;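 further: neurons counted by imaging betaIII-tubulin and Hoechst stained cortical cells; cells exposed to compound for about 48 hours before fixation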)
How it was run: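 Read-out: neuron number by high-content imaging of betaIII-tubulin (Alexa Fluor-488) and Hoechst-labelled rat primary cortical cells.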

[3] = CCTE_Mundy_HCI_Cortical_NOG_BPCount: CCTE's Neurite Outgrowth Assay in rat cortical cells for Branch Point Count, Mundy Lab (AID 2284237)
How it was run: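 Measured 50.33 h after dosing, this morphology endpoint uses rat primary cortical cultures labelled for betaIII-tubulin. Branch points are quantified by high-content imaging, with DMSO as negative control and baseline.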

[4] = CCTE_Mundy_HCI_hNP1_Casp3_7: CCTE's Caspase-Glo 3/7 Assay in human neuroprogenitor cells for Apoptosis, Mundy Lab (AID 2284240)
How it was run: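 Neuroepithelial-lineage stem cells from WA09 embryonic cells were treated with chemicals after 40–44 h of culture. Twenty-four hours later, caspase-3/7 activation was detected luminescently after a 30 min room-temperature reagent step, with DMSO as baseline.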

[5] = CCTE_Mundy_HCI_hNP1_CellTiter: CCTE's Cell Titer-Glo 2 Assay in human neuroprogenitor cells for Viability, Mundy Lab (AID 2284241; active means hit-call score of the fitted dose curve at least 0.9, where 1 is the maximum;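 further: a hit is a drop in ATP luminescence versus DMSO meaning reduced viability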)
How it was run: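 Measures ATP content in human neural progenitors derived from WA09 embryonic cells. Read-out at 26.5 hours after dosing, with DMSO serving as the negative control and baseline.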

[6] = CCTE_Mundy_HCI_Cortical_Synap_Neur_Matur_NeuronCount: CCTE's Synaptogenesis and Neurite Maturation Assay in rat cortical cells for Neuron Count, Mundy Lab (AID 2284242; active means hit-call score of the fitted dose curve at least 0.9, where 1 is the maximum)
How it was run: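 Rat cortical cultures; AraC DIV 5; chemical dosing + media change DIV 7 to DIV 12 (288.33 h readout). Fix, Hoechst, anti-MAP2/anti-synaptophysin immunostain; HCI neuron count vs DMSO baseline.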

[7] = IUF_NPC2c_oligodendrocyte_migration_120hr: Leibniz Research Institute for Environmental Medicine (IUF) 120-hour Neural Progenitor Cell Migration Assay for Oligodendrocyte Migration (NPC2c) (AID 2284297);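 further: O4-positive oligodendrocyte migration distance divided by radial glia migration distance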
How it was run: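 hNPC spheres (GW 16-19 cortex), PDL/laminin, DMEM/F12 3:1 + 1% N2, 37C. Dosing day 0–5, half feed day 3, DMSO ≤0.1%. Fixed 120 h; O4 ICC + Hoechst, HCI. Readout: mean oligodendrocyte distance from sphere edge / radial glia distance.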

[8] = IUF_NPC2a_radial_glia_migration_120hr: Leibniz Research Institute for Environmental Medicine (IUF) 120-hour Neural Progenitor Cell Migration Assay for Radial Glia Migration (NPC2a) (AID 2284298)
How it was run: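 Hoechst-stained nuclei imaged at 120 h; algorithm maps sphere core by densest nuclei, sets migration edge at density threshold, gives radial glia migration distance (um) per well vs DMSO. hNPC spheres (0.3 mm), PDL/laminin, DMEM/F12 3:1 + 1% N2.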

[9] = IUF_NPC2a_radial_glia_migration_72hr: Leibniz Research Institute for Environmental Medicine (IUF) 72-hour Neural Progenitor Cell Migration Assay for Radial Glia Migration (NPC2a) (AID 2284299)
How it was run: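 Readout: mean of four manual brightfield measurements of radial glia migration distance (um) at 72 h. hNPC spheres (0.3 mm) exposed to 7 compound concentrations plus solvent control on PDL/laminin, 37C, 5% CO2; activity fitted relative to DMSO.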

[10] = IUF_NPC2b_neuronal_migration_120hr: Leibniz Research Institute for Environmental Medicine (IUF) 120-hour Neural Progenitor Cell Migration Assay for Neuron Migration (NPC2b) (AID 2284300)
How it was run: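 hNPC spheres, PDL/laminin, DMEM:F12 3:1 + 1% N2, 37C/5% CO2; 7 concentrations + solvent control (DMSO ≤0.1%), 5 d exposure, half-feed day 3. Fix 120 h, TUBB3 ICC, HCI: mean neuron migration distance ÷ glia distance.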

[11] = IUF_NPC3_neuronal_differentiation_120hr: Leibniz Research Institute for Environmental Medicine (IUF) 120-hour Neuronal Differentiation Assay (NPC3) (AID 2284301)
How it was run: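 Neuronal differentiation of primary human neural progenitors measured by high-content imaging: percent TUBB3+ of Hoechst+ nuclei within migrated area at 120 h, seven-point serial dilution plus solvent control, gain or loss relative to DMSO.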

[12] = IUF_NPC4_neurite_length_120hr: Leibniz Research Institute for Environmental Medicine (IUF) 120-hour Neuronal Morphology Assay for Neurite Length (NPC4) (AID 2284302)
How it was run: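 Neurons from differentiating human fetal neural progenitor spheres are scored for average neurite length after five days of compound exposure. Fitting uses DMSO as negative control.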

[13] = IUF_NPC5_oligodendrocyte_differentiation_120hr: Leibniz Research Institute for Environmental Medicine (IUF) 120-hour Oligodendrocyte Differentiation Assay (NPC5) (AID 2284304; active means hit-call score of the fitted dose curve at least 0.9, where 1 is the maximum;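 further: primary human fetal neural progenitor spheres plated to migrate and differentiate; share of O4-positive cells among Hoechst nuclei found by CNN image analysis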)
How it was run: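 hNPC spheres, fetal cortex GW 16-19; PDL/laminin, DMEM:F12 3:1 + 1% N2, 37C/5% CO2; 7 concentrations + solvent control, 5 d exposure, half-change day 3. Readout: %O4+ of Hoechst+ nuclei in migration area, CNN classification; DMSO baseline.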

[14] = IUF_NPC4_neurite_area_120hr: Leibniz Research Institute for Environmental Medicine (IUF) 120-hour Neuronal Morphology Assay for Neurite Area (NPC4) (AID 2284305; active means hit-call score of the fitted dose curve at least 0.9, where 1 is the maximum)
How it was run: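 Endpoint at 120 h: automated imaging of TUBB3/Hoechst-stained differentiating human neural progenitor spheres, neurite area per neuron from skeletonization. DMSO solvent control, not above 0.1%, set the baseline; medium was half-replaced on day 3.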

[15] = IUF_NPC2-5_cytotoxicity_72hr: Cytotoxicity Assessment at 72 hours in the Leibniz Research Institute for Environmental Medicine (IUF) Neural Progenitor Cell Migration and Differentiation Assay for Cytotoxicity (NPC2-5) (AID 2284306; active means hit-call score of the fitted dose curve at least 0.9, where 1 is the maximum;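 further: LDH release into supernatant measured by resorufin fluorescence marking membrane damage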)
How it was run: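 Primary human neural progenitor spheres migrate and differentiate on laminin. Compound is present from the start of differentiation, with DMSO kept at or below 0.1%. At 72 h, supernatant LDH is quantified fluorometrically, with values fitted in the positive direction.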

[16] = IUF_NPC2-5_cell_number_120hr: Cell Number Assessment at 120 hours in the Leibniz Research Institute for Environmental Medicine (IUF) Neural Progenitor Cell Migration and Differentiation Assay (NPC2-5) (AID 2284308);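 further: count of Hoechst-stained nuclei in migration zone around plated human neural progenitor spheres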
How it was run: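 Hoechst-stained nuclei within the migration area were counted by automated high content imaging after 120 h. Single hNPC spheres differentiated on poly-D-lysine/laminin in DMEM/F12 (3:1) with 1% N2, compound present throughout, DMSO ≤0.1%.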

[17] = IUF_NPC2-5_viability_120hr: Viability Assessment at 120 hours in the Leibniz Research Institute for Environmental Medicine (IUF) Neural Progenitor Cell Migration and Differentiation Assay (NPC2-5) (AID 2284312)
How it was run: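 Human fetal (GW 16-19) neural progenitor spheres of 0.3 mm were plated on poly-D-lysine/laminin in N2 differentiation medium and exposed from day 0 for 120 h, with half-medium refresh at day 3. Viability was read as alamar blue resazurin-to-resorufin fluorescence against DMSO.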

[18] = CCTE_Mundy_HCI_iCellGluta_NOG_NeuriteLength: CCTE's Neurite Outgrowth Assay in iCellGluta cells for Neurite Length, Mundy Lab (AID 2284318; active means hit-call score of the fitted dose curve at least 0.9, where 1 is the maximum)
How it was run: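 Automated high-content imaging of betaIII-tubulin (Alexa Fluor-488) and Hoechst-stained cells gave neurite length, normalized to the DMSO baseline.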

[19] = IUF_NPC1_cytotoxicity_72hr: Cytotoxicity Assessment at 72 hours in the Leibniz Research Institute for Environmental Medicine (IUF) Neural Progenitor Cell Proliferation Assay (NPC1) (AID 2284332; active means hit-call score of the fitted dose curve at least 0.9, where 1 is the maximum;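 further: rising LDH signal means more cytotoxicity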)
How it was run: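 LDH in supernatant, resazurin→resorufin fluorescence (RFU), 72 h exposure, no re-dosing. Cells: primary hNPC spheres, one per well, EGF+FGF medium, 37C/5% CO2, pH 7.2-7.6. Fit: positive direction vs baseline and dynamic range.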

[20] = CCTE_Mundy_HCI_iCellGluta_NOG_NeuronCount: CCTE's Neurite Outgrowth Assay in iCellGluta cells for Neuron Count, Mundy Lab (AID 2284340; active means hit-call score of the fitted dose curve at least 0.9, where 1 is the maximum;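 further: cells fixed about 48 h after compound addition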)
How it was run: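 Neuron count read by automated high-content imaging of Hoechst 33342 and betaIII-tubulin/Alexa Fluor-488 labelling in human iPSC glutamatergic neurons. Activity fitted relative to DMSO.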

Measured: AC50

C[C@@H]1CCO[C@H]2Cn3cc(C(=O)NCc4ccc(F)cc4F)c(=O)c(O)c3C(=O)N12
active: [4] 10.1 µM | [5] 14.9 µM
inactive: [1] | [2] | [3] | [6] | [7] | [8] | [9] | [10] | [11] | [12] | [13] | [14] | [15] | [16] | [17] | [18] | [19] | [20]
